System: PAK4
Conditions: concentration: 1 μM,replicates: in singlicate; n = 1
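Note: KINOMEscan kinase panel screen.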

Row | Structure (SMILES) | %Inh [%]
1 | COC(=O)Nc1nc2cc(Oc3ccc(NC(=O)Nc4cc(C(F)(F)F)ccc4Cl)cc3)ccc2[nH]1.Cl [GW697465] | 0
2 | CS(=O)(=O)c1cccc(CNc2nc(Nc3ccc4c(c3)[C@@H]3C[C@@H]4CNC3=O)ncc2C(F)(F)F)c1 | 0
3 | COc1cccc(C2=C(Nc3cccc(Cl)c3)C(=O)NC2=O)c1 [SB-341556] | 0
4 | Cc1ccc2c(-c3ccnc(Nc4ccc(C(F)(F)F)cc4)n3)cnn2n1 [GW819776] | 0
5 | CN1CCN(CCNc2nc3cc(Oc4ccc(NC(=O)Nc5cc(C(F)(F)F)ccc5F)cc4)ccc3[nH]2)CC1.Cl.Cl [GW768504] | 10
6 | COc1cc2c(Nc3ccc(NC(=O)c4ccccc4)cc3)ncnc2cc1OCCCN1CCOCC1 [GSK301329] | 0
7 | COc1cccc(OC)c1C(=O)Nc1cccc(-c2nn3ccccc3c2-c2ccnc(Nc3cccc(F)c3)n2)c1 [GSK361065] | 10
8 | Cc1cccc(-c2nc(Nc3ccncc3)c3sccc3n2)n1 [GW869641] | 23
9 | C[C@@H](Oc1cc(-n2cnc3cc(-c4cnn(C)c4)ccc32)sc1C(N)=O)c1ccccc1Cl [GSK580432] | 0
10 | Cn1ccc2ncnc(Oc3ccc(NC(=O)Nc4cnn(C(C)(C)C)c4)c(Cl)c3)c21 | 5
11 | Cn1ccc2ncnc(Oc3ccc(NC(=O)Nc4ccnc(C(F)(F)F)c4)c(Cl)c3)c21 | 7
12 | C[C@@H](Oc1cc(-n2cnc3cc(-c4ccncc4)ccc32)sc1C(N)=O)c1ccccc1Cl [GSK479719] | 0
13 | c1ccc(Oc2ccc(Nc3ccnc4ccc(-c5ccccn5)cc34)cc2)cc1 [GW407034] | 0
14 | COC(=O)c1cccc(NC(=O)NC2CCN(c3ccnc(NCc4ccc(F)cc4)n3)CC2)c1 [GSK1379860] | 0
15 | COc1cccc(CNC(=O)NC2CCN(c3ccnc(Nc4cc(OC)c(OC)c(OC)c4)n3)C2)c1 (stereo not shown) [GSK1379765] | 0
16 | Cn1ccc2ncnc(Oc3ccc(NC(=O)Nc4cccc(C(F)(F)F)c4)c(Cl)c3)c21 | 15
17 | O=C(NCC1CC1)c1ccc(-c2cc(C(=O)NC3CC3)ccc2F)cc1 [GW810445] | 0
18 | O=c1[nH]cc(-c2ccc(O)cc2)c2sc(-c3ccncc3)cc12 [GSK1033723] | 0
19 | Cn1ccc2ncnc(Oc3ccc(NC(=O)Nc4cncc(C(F)(F)F)c4)c(Cl)c3)c21 | 1

Row | Structure (SMILES) | %Inh [%]
20 | Cc1ccc(Nc2ccnc(Nc3ccc4c(c3)CS(=O)(=O)C4)n2)cc1O.Cl [GW579362] | 0
21 | N#Cc1cccc(C(=O)NC2CCN(c3ccnc(Nc4ccc(F)cc4)n3)C2)c1 (stereo not shown) [GSK1379708] | 0
22 | C[C@@H]1CNc2c(sc3ccc4nc(-c5ccc(O)cc5)ccc4c23)C(=O)N1 | 9
23 | C[C@@H]1CNc2c(sc3ccc4nc(-c5ccncc5)ccc4c23)C(=O)N1 | 24
24 | Cl.Nc1n[nH]c2cc(-c3ccccn3)ccc12 [GSK2189892] | 0
25 | CCNCC(Cc1ccccc1)NC(=O)c1cc(Br)c(-c2ccnc3[nH]ccc23)s1.Cl.Cl (stereo not shown) [GSK1383280] | 44
26 | CN(c1ccc2c(c1)nc(NCc1ccc(F)cc1)n2C)c1ccnc(Nc2ccc(CS(C)(=O)=O)cc2)n1.Cl [GW813244] | 15
27 | COc1cc2ncn(-c3cc(OCC4CCCCC4)c(C(N)=O)s3)c2cc1OC [GSK204559] | 0
28 | O=C(Nc1ccc(Oc2ccc3nc(NC(=O)C4CC4)cn3n2)c(F)c1)c1cccn(-c2ccccc2)c1=O | 0
29 | Cl.Cl.NC[C@H](CC1CCCCC1)NC(=O)c1ccc(-c2ccnc3[nH]ccc23)s1 [GSK1581428] | 34
30 | CSc1nccc(-c2c(-c3ccc(F)cc3)ncn2CCCN2CCOCC2)n1.Cl [SB-217146] | 10
31 | CCOC(=O)N1CCC(n2cnc(-c3ccc(F)cc3)c2-c2ccnc(N)n2)CC1 [SB-219952] | 28
32 | CS(=O)(=O)Nc1ccc(-c2ccnc3[nH]ccc23)cc1 [GSK993273] | 0
33 | O=C(Nc1cccc(C(F)(F)F)c1)c1cccc(Oc2ccc3nccn3n2)c1 | 8
34 | O=C(NOCC1CC1)c1cc(Br)c(F)c(F)c1Nc1ccc(I)cc1Cl | 0
35 | CC(C)c1nc(-c2cccc(NS(=O)(=O)c3ccccc3)c2)c(-c2ccnc(Nc3ccc4c(c3)CN(C)CC4)n2)s1 [GSK1649598] | 0
36 | OCCn1cc(-c2cnc3nnn(Cc4ccc5ncccc5c4)c3n2)cn1 | 11
37 | O=C(Nc1n[nH]c2cc(-c3ccco3)ccc12)C1CC1 [SB-737447] | 1

— paper PMC5540273 (PLoS ONE, 2017)
